Screening data: PubChem, National Center for Advancing Translational Sciences (NCATS)
D1 antag = Antagonist of Human D 1 Dopamine Receptor: qHTS. D(1A) dopamine receptor (Homo sapiens), P21728. HEK293 TREx D1 cells, calcium flux, dopamine EC80; hits give low values. activity change, negative = inhibition, % at 10 µM. 360,000 compounds, 3.2% hits. AID 504652, 2011; in the data active = activity change below about -30%
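HEK293 T-REx cells expressing inducible, force-coupled D1 receptor; no-wash Ca dye, 30–90 min RT. Cmpd → 180 s read at 1 Hz → EC80 DA → 180 s read.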
D1 potentiator = Potentiators of Human D1 Dopamine Receptor: qHTS | 360,000 compounds, 0.036% hits | HEK293 TREx D1 cells, calcium flux, dopamine EC20 potentiation | AID 504651, 2011 | D(1A) dopamine receptor (Homo sapiens), P21728 | potentiation, % at 10 µM; in the data active = potentiation above about 30%
TRHR ag = qHTS for Small Molecule Agonists and Allosteric Enhancers of Human TRH Receptor: Primary Screen for Agonists; TRHR cells, calcium flux fluo-8, FDSS agonist mode; activation, % at 2 µM; AID 493084, 2011; Thyrotropin-releasing hormone receptor (Homo sapiens), P34981; 360,000 compounds, 0.18% hits
Target sequence (P34981 whole entry, looked up): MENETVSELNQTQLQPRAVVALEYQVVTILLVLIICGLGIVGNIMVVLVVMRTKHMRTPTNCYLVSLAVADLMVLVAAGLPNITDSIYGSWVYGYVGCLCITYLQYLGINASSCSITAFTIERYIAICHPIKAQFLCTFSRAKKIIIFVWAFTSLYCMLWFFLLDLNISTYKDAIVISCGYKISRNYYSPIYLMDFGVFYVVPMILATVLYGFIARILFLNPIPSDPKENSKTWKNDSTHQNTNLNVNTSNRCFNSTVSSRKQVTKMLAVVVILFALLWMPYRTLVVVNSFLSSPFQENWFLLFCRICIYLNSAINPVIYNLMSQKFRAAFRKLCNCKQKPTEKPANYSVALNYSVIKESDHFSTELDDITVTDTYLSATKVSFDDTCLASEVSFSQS
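TRHR-expressing cells loaded with fluo-8 calcium dye; 23 nL library compound pin-transferred, kinetic FDSS fluorescence (Ex 480/Em 530) recorded about 180 s for agonist-induced calcium release, before a 10 nM TRH EC20 addition for potentiator mode.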
D1 ag = Allosteric Agonists of the Human D1 Dopamine Receptor: qHTS; D(1A) dopamine receptor (Homo sapiens), P21728; HEK293 T-REx D1 cells, calcium flux, agonist mode; activation, % at 2 µM; 360,000 compounds, 1% hits
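Agonism was scored from calcium flux recorded over 180 s (1 read/s) after pintool compound addition, following a 10-cycle baseline. Cells were inducible force-coupled HEK293 TREx D1, plated overnight at 30 C and loaded with no-wash calcium dye.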
TRHR PAM = qHTS for Small Molecule Agonists and Allosteric Enhancers of Human TRH Receptor: Primary Screen for Enhancers | Thyrotropin-releasing hormone receptor (Homo sapiens), P34981 | TRHR cells, fluo-8 calcium fluorescence, EC20 TRH enhancement | enhancement, % at 2 µM | 360,000 compounds, 0.66% hits; in the data active = enhancement above about 30%
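Enhancer read-out: after compound pinning and an initial kinetic agonist-mode read, an EC20 of TRH (10 nM final) was injected and fluo-8 calcium signal (Ex 480/Em 530) followed at 1 s/cycle for 100 cycles in TRHR-expressing cells.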
Each line names hits and unclear results; the compound was inactive in the other large screens; ! = a repeat was not active. A selection: hits, their analogues and other compounds. The true share with any hit is near 4.7%. Cut-off read from the data, not from the text of the source, unless noted: active = activation above about 30%; inactive = the rest.

COCCN(C(=O)COC(=O)c1cc2c(s1)CCCC2)c1c(N)n(Cc2ccccc2)c(=O)[nH]c1=O	none
CC1CCN(C(C(=O)Nc2ccc3c(c2)OCO3)c2ccccc2)CC1 (configuration not stated)	D1 antag -42
Cc1ccc(N2CC(NC(=O)c3ccc(S(=O)(=O)N(C)C)cc3)CC2=O)cc1C (configuration not stated)	none (no result: D1 antag)
COc1cc2[nH]c(=O)n(Cc3ccc(C(=O)NCc4ccccc4)cc3)c(=O)c2cc1OC	none
O=C(CSc1ncnc2ccccc12)c1cccs1	D1 antag -53.6
COc1ccc2cc1Oc1ccc(cc1)C[C@H]1c3c(cc4c(c3Oc3cc5c(cc3OC)CCN(C)[C@@H]5C2)OCO4)CCN1C	D1 antag -37
Cc1ccc(C(=O)Nc2ccc(Cc3ccncc3)cc2)cc1[N+](=O)[O-]	D1 antag -35.1
Cc1[nH]c2ccccc2c1-c1nc2ccccc2[nH]c1=O	none
CCS(=O)(=O)N1CCc2cc(C(=O)NCc3ccc(Cl)cc3)ccc21	none
O=[N+]([O-])c1cccc(S(=O)(=O)N2CCN(S(=O)(=O)c3ccc4c(c3)OCCO4)CC2)c1	none
COc1ccc(C)cc1NC(=O)C1CCN(S(=O)(=O)c2c(C)noc2/C=C/c2ccco2)CC1	none
Cc1ccc(CNc2nc3ccccc3n3cnnc23)cc1	D1 antag -37!
O=C(COC(=O)COc1ccc(Cl)cc1)Nc1ncc(Br)s1	none
CCOC(=O)c1c(NC(=O)COC)sc(C)c1C	none
COC(=O)c1ccccc1N1C(=O)C2C(C1=O)[C@H]1C=C[C@@H]2C1 (some centres not stated)	none
COc1ccc(N2CCN(C(=O)Cc3coc4ccc(C)cc34)CC2)cc1	D1 antag -68
Cc1occc1C(=O)NNC(=O)Nc1ccc(Cl)c(Cl)c1	none
Cc1cc(C)n(-c2ccc(C(=O)OCC(=O)NC(c3ccccc3)c3ccccc3)cc2)n1	D1 ag 31
COc1cc(-c2c(C(C)=O)c(C)nc3c2C(=O)c2ccccc2-3)cc(OC)c1OC	none
CN1CCN(Cc2c(O)ccc3cc(-c4ccc(Cl)cc4)c(=O)oc23)CC1	D1 ag 32.3
COC(=O)C1CCN(C(=O)COC(=O)Cc2c[nH]c3ccccc23)CC1	TRHR PAM 37
COc1cccc(/C=N/NC(=O)CC(=O)NCCc2ccccc2)c1OC	TRHR PAM 33
COc1cc(C(=O)Nc2cccc(-n3cnnn3)c2)cc(OC)c1OC	none
COC(=O)c1nnn(CC(=O)NC(=O)Nc2cccc(C)c2C)c1C(=O)OC	D1 ag 49.7!
C[C@H]1O[C@H](O[C@H]2[C@H](O[C@@H]3CC[C@@]4(C)C(CC[C@]5(C)C4CC=C4[C@@H]6CC(C)(C)CC[C@]6(C(=O)O[C@@H]6O[C@H](CO)[C@@H](O)[C@H](O)[C@H]6O)CC[C@]45C)C3(C)C)O[C@H](C(=O)O)[C@@H](O)[C@@H]2O)[C@@H](O)[C@@H](O)[C@@H]1O (some centres not stated)	none
Cc1ccc(S(=O)(=O)NCc2nc3nc(C)cc(C)n3n2)c(C)c1	D1 antag -65!
CCOc1ccc(C(=O)N/N=C(\c2ccccc2)c2ccccn2)cc1	D1 antag -33
Cc1cccc(CC(=O)NC2CCN(C)CC2)c1	TRHR PAM 40.3
Nn1c(SCC(=O)N2CCc3ccccc3C2)nnc1-c1cccs1	none
Cc1ccc(Cl)cc1N1CCN(C(=O)c2cc3ccc4cccnc4c3[nH]2)CC1	TRHR PAM 30
CCCNC(=O)c1ccc(N2CCC3(CC2)CC(c2cccc(Br)c2)=NO3)c([N+](=O)[O-])c1	D1 antag -44
Cc1ccc(CN(CC(=O)NC2CCCC2)C(=O)c2csnn2)cc1	none
O=c1cc(O)c2c(=O)[nH]c(=O)n(-c3ccccc3)c2[nH]1	TRHR PAM 33.0
COc1ccc(Nc2nnc(-c3ccc(C)c(S(=O)(=O)N4CCN(C)CC4)c3)c3ccccc23)cc1	none
Cc1nc2ccc([N+](=O)[O-])cc2c(=O)n1Cc1ccccc1Br	D1 antag -43.2
CCCNC(=O)c1ccccc1NC(=O)c1ccc(CSc2ccccc2)cc1	D1 antag -46, D1 ag 40
